# Measurements from PubChem BioAssay (Tox21).
# Results filed as inconclusive are left out. A call without a number means that no potency is given here. Unmarked numbers belong to inactive results. Calls of active or inactive are those of the source. The call rests on the fitted dose curve; in most records, active means well fitted inhibition curve with a large enough effect in the repeat runs; inconclusive means weak or mixed curves; inactive means no such curve, though single readings can be large or run the other way.
# Molecular target: Cytochrome P450 3A4 (Homo sapiens) (UniProt P08684)
# Sequence (P08684 whole entry, looked up): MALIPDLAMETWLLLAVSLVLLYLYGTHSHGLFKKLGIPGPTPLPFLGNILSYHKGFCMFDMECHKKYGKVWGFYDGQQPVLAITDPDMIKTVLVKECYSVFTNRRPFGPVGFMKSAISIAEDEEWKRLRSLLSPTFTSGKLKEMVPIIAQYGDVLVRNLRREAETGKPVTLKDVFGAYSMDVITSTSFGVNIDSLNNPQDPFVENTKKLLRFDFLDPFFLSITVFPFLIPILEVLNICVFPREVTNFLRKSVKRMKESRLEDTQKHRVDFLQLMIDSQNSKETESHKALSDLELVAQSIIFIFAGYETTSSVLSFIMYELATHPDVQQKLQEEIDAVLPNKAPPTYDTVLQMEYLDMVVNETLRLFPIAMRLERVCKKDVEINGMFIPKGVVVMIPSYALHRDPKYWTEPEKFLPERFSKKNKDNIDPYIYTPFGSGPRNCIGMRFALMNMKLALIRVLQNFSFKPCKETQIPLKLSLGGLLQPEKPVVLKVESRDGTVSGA
# Experiment: Cytochrome P450 Family 3 Subfamily A Member 4 (CYP3A4) small molecule antagonists: luciferase reporter qHTS assay (AID 1671201); further: nearly all actives have a fitted effect of over 50% in size
# Conditions: P450-Glo CYP3A4 enzyme, luciferin luminescence, 1 h; series mostly up to 115 µM
# How it was run: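 Enzyme and proluciferin substrate are mixed with test chemicals for 10 min, then NADPH regeneration system drives turnover for 1 h at room temperature. A detection reagent halts the reaction; luminescence after 20 min gives relative activity.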
# Potency means the concentration at half of the fitted maximal effect.
SMILES,Potency,"activity change, negative = inhibition"
Brc1cc(Br)cc(Br)c1,inactive,–
CCCCCCCCc1ccc(Nc2ccc(CCCCCCCC)cc2)cc1,inactive,–
c1ccc2occc2c1,inactive,–
CCc1cccc(CC)c1,inactive,–
CC1CCC(C(C)(C)O)CC1 (stereo not drawn),inactive,–
CN1CCN(C)CC1,inactive,–
Cc1cccc(C)c1C,inactive,–
c1ccc2c(c1)-c1ccc3ccc4cccc5cc-2c1c3c45,inactive,–
CC(C)(c1ccc(Oc2ccc(N)cc2)cc1)c1ccc(Oc2ccc(N)cc2)cc1,2.52 µM (active),–
c1ccc(C[P+](c2ccccc2)(c2ccccc2)c2ccccc2)cc1,inactive,–
Cn1c(=O)[nH]c2ncn(C)c2c1=O,inactive,–
CC(C)(C)C1=CC(=O)C(C(C)(C)C)=CC1=O,inactive,–
CCCCCCCCCCCCN1CCCC1=O,inactive,–
Cc1ccc(Cl)c(N)c1Cl,inactive,–
CC1(C)[C@H](C(=O)OCc2cccc(Oc3ccccc3)c2)[C@@H]1C=C(Cl)Cl,inactive,–
CC(CC(C)(C)C)CC(C)(C)CC(C)(C)C (stereo not drawn),inactive,–
CC/C=C(\C)C=O,inactive,–
Clc1cccc(Cl)n1,inactive,–
CCCCCN=C(N)N/N=C/c1c[nH]c2ccc(OC)cc12,inactive,–

SMILES,Potency,"activity change, negative = inhibition"
C=CC(C)(C)O,inactive,–
COc1cc(/C=C/C(=O)CC(=O)/C=C/c2ccc(O)c(OC)c2)ccc1O,10.1 µM (active),–
Cc1ccc2n[nH]nc2c1,inactive,–
CCNc1nc(NC(C)(C)C)nc(OC)n1,inactive,–
O=C1OC(O)C(C(Cl)Cl)=C1Cl (stereo not drawn),inactive,–
O=C1CCCCCCCCCCCCCC1,35.6 µM (active),–
O=c1cc[nH]cc1,inactive,–
O=C1OC2(c3ccccc31)c1ccc(O)c(Br)c1Oc1c2ccc(O)c1Br,inactive,–
COc1cc(C(C)C)ccc1C,–,-0.0855% [at 23.6 µM]
NCc1cccc(C2CCN(C(=O)c3ccc(C#Cc4ccccc4F)o3)CC2)c1,5.64 µM (active),–
CCCCCCCCCCCC(=O)Cl,inactive,–
O=C1CCC(=O)N1,inactive,–
Clc1nc(C(Cl)(Cl)Cl)c(Cl)c(Cl)c1Cl,3.99 µM (active),–
C=Cc1ccc(O)c(OC)c1,20 µM (active),–
Cc1ccc(C=O)cc1,inactive,–
Cc1cc(Br)ccc1NC(=O)CCl,inactive,–
CCN(CC)c1ccc2c(c1)Oc1cc(N(CC)CC)ccc1C21OC(=O)c2ccccc21,11 µM (active),–
C=CCc1cc(S(=O)(=O)c2ccc(O)c(CC=C)c2)ccc1O,28.3 µM (active),–
CCc1cccc(C)c1N(C(=O)C(=O)O)C(C)COC (stereo not drawn),inactive,–
